Only a selection was taken, and hits are over-represented in it overall.
RE007 growth inh – less growth of the S. pombe RE007 Vpr strain. Potency, µM (titrated, usually from 92.2 µM), inactives show top-dose activity change, negative = less growth, actives largely listed as inhibitors. AID 651644. S. pombe RE007 Vpr strain, BacTiter-Glo ATP luminescence, 24 h. 0.21% of 360,000 active; active = well fitted falling curve with a large enough effect; inconclusive = small, poorly fitted or top-dose-only effect; inactive = no such curve, though single readings can be large or run the other way; also: potency is read from the fitted curve at half-maximal effect; % is scaled to controls: 0 for no effect and ±100 for the full control effect; nearly all actives have a fitted effect of over 50% in size
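Fission yeast RE007 carrying one integrated HIV-1 vpr copy, seeded at OD 0.01 in PMG+AL medium with 23 nL pinned compound. Grown 24 h at 30 degrees; viability read by BacTiter-Glo luminescence after 5 min.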
TbPYK inhibitor – T. brucei pyruvate kinase inhibition; Potency, µM (top dose mostly 76.8 µM), without a hit: at the top dose activity, negative = inhibition, most hits filed as inhibitors; TbPYK enzyme, Kinase-Glo Plus ATP luminescence, 45 min; 0.12% of 410,000 active; Q57TT1; also: potency is read from the fitted curve at half-maximal effect; % is scaled to controls: 0 for no effect and ±100 for the full control effect; nearly all actives have a fitted effect of over 50% in size
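Enzyme and substrate buffer are dispensed first and compound is pin-transferred. ADP at 130 uM final then starts the reaction, which runs 45 min at room temperature. Detection reagent is added for 10 min before luminescence is imaged.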
Giardia FBPA inh – Giardia lamblia aldolase inhibition; A8B2U2; purified Giardia FBPA; Potency, µM (series often up to 59.6 µM), for inactives: top-dose activity, negative = inhibition, usual class: inhibitors; 0.71% of 290,000 active; AID 2451; also: potency is read from the fitted curve at half-maximal effect; % is scaled to controls: 0 for no effect and ±100 for the full control effect; nearly all actives have a fitted effect of over 55% in size
Target sequence (A8B2U2 whole entry, looked up): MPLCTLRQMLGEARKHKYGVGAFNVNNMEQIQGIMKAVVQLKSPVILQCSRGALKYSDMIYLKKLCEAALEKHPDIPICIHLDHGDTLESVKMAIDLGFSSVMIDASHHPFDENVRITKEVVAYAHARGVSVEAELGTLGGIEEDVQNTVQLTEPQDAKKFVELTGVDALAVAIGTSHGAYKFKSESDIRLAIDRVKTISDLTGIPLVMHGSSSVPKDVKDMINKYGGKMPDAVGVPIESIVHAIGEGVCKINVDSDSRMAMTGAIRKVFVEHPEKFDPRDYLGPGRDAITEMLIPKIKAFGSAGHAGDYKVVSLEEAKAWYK
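Giardia FBPA (40 nM reagent) was preincubated 10 min at RT with compound (up to 57.5 uM final), then substrate plus GAPDH/TPI/NAD/arsenate coupling system with diaphorase/resazurin was added; resorufin fluorescence (525/598 nm) was read after 20 min.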
Shiga inhibitor – Shiga toxin inhibition; Vero cells, Shiga toxin protein synthesis inhibition reporter; inhibition, % at 38.7 µM; 9.2% of 290,000 active; AID 2315; in the data active = inhibition mostly above about 28%, no sharp cut-off; inactive = mostly below about 43%; also: 0% is about no effect
CHX counter – counter-screen hit for Shiga toxin inhibitors, cycloheximide. AID 2314. cell reporter, cycloheximide protein synthesis inhibition counterscreen. 12% of 300,000 active. max response, %; in the data active = max response mostly above about 13%, no sharp cut-off; inactive = mostly below about 14%; also: read at 38.3 µM for the half of the compounds with a filed dose; 0% is about no effect
LmPK inhibitor – blocks Leishmania mexicana pyruvate kinase activity | 0.37% of 290,000 active | Potency, µM (doses to about 57.5 µM), for inactives: at the highest dose activity change, negative = inhibition, hits mostly inhibitors | AID 1721 | purified LmPK, Kinase-Glo ATP luminescence, 1 h | Q27686; also: potency is read from the fitted curve at half-maximal effect; % is scaled to controls: 0 for no effect and ±100 for the full control effect
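ATP generated from ADP (0.1 mM) and PEP (0.5 mM) by 0.1 nM LmPK over 1 h at room temperature (pH 7.2 imidazole buffer) was detected by coupled luciferase luminescence. Values were normalized to uninhibited and no-enzyme wells.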
Numbers without * were called inactive; ? = inconclusive; nt = no result given. Unless noted, calls follow the shape of the dose curve; as a rule, active = well fitted curve in the direction sought with a large enough effect; inconclusive = small, poorly fitted or top-dose-only effect, or another doubt; inactive = no such curve, though single readings can be large; an effect the other way counts as inactive or inconclusive.

SMILES	RE007 growth inh	TbPYK inhibitor	Giardia FBPA inh	Shiga inhibitor	CHX counter	LmPK inhibitor
COc1cc(/C=N/NC(=O)Cc2ccccc2)cc([N+](=O)[O-])c1O	-3.3%	3.1%	-12.6%	-11.2	-2.0	1.9%
OCCNc1nc(Nc2cccc(O)c2)nc2ccccc12	-2.8%	2.6%	-3.4%	13.5	-2.9	-2.2%
O=C(NCCCc1ccccc1)c1cncc(Br)c1	9.6%	1.0%	13.2%	45.6	19.8*	0.2%
Cc1cc(/C=C(\C#N)C(=O)Nc2ccccc2)c(C)n1-c1ccc(C(=O)O)cc1	10.1%	-0.6%	-1.0%	10.9	0.9	5.0%
COCCNC(=O)Cn1nc(-c2ccc(C)cc2)ccc1=O	6.2%	3.2%	4.1%	-5.4	0.7	-1.7%
CC(=O)Nc1ccc(N(C(=O)c2ccco2)C(C(=O)NC2CCCCC2)c2ccccc2)cc1 (stereo unspecified)	-18.5%	0.4%	1.5%	34.9*	11.9*	1.4%
O=C(NCCCCc1ccccc1)c1cccc(Br)c1	79.3%	-0.7%	4.0%	67.8	15.2*	-1.8%
COc1ccc(-c2cn(CCO)c(-c3ccncc3)n2)cc1	11.4%	-4.2%	nt	nt	nt	nt
O=C(Nc1ccc(NC(=O)C23CC4CC(CC(C4)C2)C3)cn1)c1ccco1	-8.0%	3.8%	0.5%	69.3*	48.3*	1.6%
CC(=O)Nc1cccc(C)c1	8.3%	2.6%	nt	nt	nt	nt
Cc1ccc2oc(C(=O)N(CCO)Cc3ccccc3)c(C)c2c1	-13.7%	-5.2%	2.7%	-3.2	-1.2	4.8%
CC1(C)CN(c2cccc(Br)c2)C1=O	-15.4%	1.3%	6.8%	-20.2	0.7	-0.5%
O=C(CC1CCCC1)Nc1ccc(Cl)c(S(=O)(=O)N2CCOCC2)c1	4.8%	5.4%	nt	nt	nt	nt
Cc1ccc2c(n1)Oc1ccc(C(C)C(=O)OCC(=O)N(C)C)cc1C2 (stereo unspecified)	nt	-11.7%	nt	nt	nt	nt
Cc1cc(C)c(C(=O)c2ccccc2C(=O)O)c(C)c1	22.6%	9.7%	nt	nt	nt	nt
COc1ccc(-c2[nH]c(-c3ccc4c(c3)OCO4)nc2-c2ccccc2)cc1	-0.9%	2.6%	-5.5%	-12.9	6.5	2.1%
O=c1[nH]c(SCc2ccccc2)nc2[nH]ncc12	19.4%	0.0%	1.7%	27.6*	13.2	-4.6%
O=C(Nc1cccc(Cl)c1)NC1CC2CCC1C2 (stereo unspecified)	-0.8%	-3.2%	-0.8%	nt	23.4*	8.0%
NC(Cc1ccc(C(F)(F)F)cc1)c1csc(Nc2ccc(C(=O)NCc3ccco3)cn2)n1 (stereo unspecified)	9.9%	1.8%	nt	nt	nt	nt
O=[N+]([O-])c1ccccc1/C=N/N1CCN(c2ccc(Cl)cc2)CC1	-16.9%	-9.1%	-4.8%	13.4	-0.4	4.7%
O=C(NCc1ccc(Cl)cc1)c1cc2ccccc2o1	nt	-1.8%	nt	nt	nt	nt
O=c1oc2cc(OCc3ccc(F)cc3F)ccc2cc1-c1ccc2ccccc2n1	nt	nt	-4.7%	-5.5	2.3	-0.7%
O/N=C/c1cc(Br)ccc1OCc1ccc(F)cc1	35.5µM*	1.9%	nt	nt	nt	nt
CN(CC(=O)NCCc1ccccc1)S(=O)(=O)c1ccc(Br)s1	-2.5%	-1.0%	7.6%	46.4*	27.7*	-6.0%
COc1ccc(NCC(=O)N/N=C/C=C\c2ccccc2)cc1	-11.2%	5.2%	?	19.3*	21.0*	6.2%
SMILES	RE007 growth inh	TbPYK inhibitor	Giardia FBPA inh	Shiga inhibitor	CHX counter	LmPK inhibitor
CCN(CC)c1ccc(C(=S)NC2CCCCC2)cc1	-15.4%	-11.9%	1.4%	76.2*	24.4*	0.1%
CCOC(=O)c1cnc2c(ccc3ccccc32)c1NCCCN(C)C	?	0.2%	-24.0%	130.5*	32.8*	-2.6%
Cc1ccc(-c2nc(NCc3cccnc3)c3ccccc3n2)cc1	-15.4%	-3.4%	5.9%	-5.3	14.5*	0.2%
CCOC(=O)Cn1c(=O)n(CC2CCCO2)c2nc(-c3cc(OC)ccc3OC)nc(C(N)=O)c21 (stereo unspecified)	nt	-7.2%	nt	nt	nt	nt
CC(=O)Nc1ccc(S(=O)(=O)Nc2ccc(-n3cnnn3)cc2)cc1	11.6%	0.0%	nt	nt	nt	nt
Cc1ccc(-n2ncc3c(NNC(=O)Cc4ccccc4)ncnc32)cc1	nt	-4.7%	10.1%	21.0	13.6*	-2.9%
O=C(Cc1ccccc1)N/N=C/c1ccc([N+](=O)[O-])s1	-23.7%	-8.7%	-1.0%	111.5*	34.8	4.2%
O=C(Nc1ccc(NC(=O)C2CC2)cc1)c1ccco1	0.0%	2.6%	13.7%	62.8*	42.7*	-9.2%
COc1ccc(C2=NN(C(=O)c3ccccc3)C(c3ccc(OC)c(OC)c3)C2)c(O)c1 (stereo unspecified)	6.7%	-0.5%	-2.9%	-4.1	-3.5	-5.9%
Cc1cccc(NC(=O)CCC2CCN(C(=O)c3ccc(C)s3)CC2)c1	14.6%	-15.3%	nt	13.6	22.4*	6.6%
O=C(C[n+]1cccc(Br)c1)c1ccc(-c2ccccc2)cc1	-11.7%	-0.9%	-8.0%	34.2	22.1*	-0.3%
CC(=O)Nc1ccc(NC(=O)C(C)Sc2nnc(-c3ccc4c(c3)OCO4)o2)cc1 (stereo unspecified)	9.5%	-2.3%	nt	nt	nt	nt
O=C(/C=C/c1ccc2c(c1)OCO2)NCc1ccncc1	-0.9%	0.6%	14.3%	31.2	11.1	2.6%
C/C(=N\Nc1ccccn1)c1ccc(C(C)C)cc1	-1.4%	3.7%	-20.9%	104.2*	46.6*	-2.7%
COc1ccc(-n2nc(C(=O)NCC(=O)N3CCN(c4ccccn4)CC3)c3ccccc3c2=O)cc1OC	-10.1%	-2.8%	4.6%	25.6	15.3*	2.4%
COCCN(C(=O)c1ccccc1)c1nnc(-c2cccnc2)s1	-0.1%	-7.1%	-1.4%	19.4	1.6	-1.5%
c1ccc(-c2nc(NCc3cccnc3)c3ccccc3n2)cc1	-7.4%	0.8%	-8.6%	-2.4	-2.4	5.6%
O=C(C[n+]1cccc(Br)c1)c1ccccc1	14.8%	-0.4%	-0.5%	-4.9	-8.3	0.9%
Cc1ccc(N/N=C2\CS(=O)(=O)N(C)c3ccsc32)cc1	-15.4%	-1.7%	10.8%	65.7*	51.1*	1.7%
O=C(NC(=O)c1ccccc1)Nc1ccccc1	1.7%	-2.6%	0.3%	51.0*	41.9*	-14.5%
Nc1ccccc1N=Cc1c(O)n(CCC2=CCCCC2)c(=O)[nH]c1=O	-7.3%	1.7%	-2.0%	179.7*	61.6*	5.9%
COc1ccc(-c2coc3cc(O)ccc3c2=O)cc1OC	5.4%	-1.4%	3.1%	33.9	33.8*	-2.9%
O=C(CP(=O)(c1ccccc1)c1ccccc1)Nc1nc2ccccc2s1	2.1%	-3.0%	1.0%	1.9	1.9	0.8%
CCN(CC)c1ccc(/C=N/NC(=O)c2ccoc2C)cc1	-25.9%	?	-9.4%	45.2*	24.5*	14.1µM*

Source: PubChem
